In the supplement of paper PMC5662767:
Where a name gives a salt, the structure may show the parent alone.

Tested on: Drosophila S2 cl14 SmoIP sensor cells
Assay: normalized SmoIP GFP fluorescence (untreated unstimulated = 0%, untreated Hh-stimulated = 100%); higher = more Smo activation sensor fluorescence
Conditions: compound concentration: 2 uM, 24 h
[1] = stimulation: Hh conditioned medium (+Hh)
[2] = stimulation: mock conditioned medium (-Hh)
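Further: flow cytometry read-out as median GFP intensity of gated cells, compounds added 30 min before Hh-conditioned or mock medium, mock-treated cells serving as unstimulated baseline.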

Structure (SMILES) | normalized SmoIP GFP fluorescence [1] [%] | normalized SmoIP GFP fluorescence [2] [%]
C[C@@H]1O[C@@H](O[C@H]2C[C@@H](O)[C@]3(CO)[C@H]4[C@H](O)C[C@]5(C)[C@@H](C6=CC(=O)OC6)CC[C@]5(O)[C@@H]4CC[C@]3(O)C2)[C@H](O)[C@H](O)[C@H]1O [ouabain] | 102 | -2.08
CN1CCC(c2c[nH]c3ccc(O)cc23)CC1 | 111 | -2.82
COC(=O)C1=CCCN(C)C1 [arecoline] | 130 | -12.4
CN1CCCCC1Cn1cc(C(=O)c2cc([N+](=O)[O-])ccc2I)c2ccccc21 (stereo unspecified) |  | 32.3
CC(C)(C)c1cc(C=C(C#N)C#N)cc(Br)c1O [ag-1024-tyrphostin] |  | 14.2
CCOc1ccccc1-n1c(C(C)N2CCN(C(=O)COc3ccc(Cl)cc3)CC2)nc2ccccc2c1=O (stereo unspecified) [erastin] | 134 | 3.66
Cc1cc(SCc2sc(-c3ccc(C(F)(F)F)c(F)c3)nc2C)ccc1OCC(=O)O | 106 | -1.74
C#C[C@]1(O)C=C[C@H]2[C@@H]3CCC4=CC(=O)CC[C@@H]4[C@H]3CC[C@@]21CC [Gestodene] |  | 5.45
CC(=O)Nc1ccc(OC[C@](C)(O)C(=O)Nc2ccc([N+](=O)[O-])c(C(F)(F)F)c2)cc1 [Andarine] | 107 | 0.274
CC[C@@]1(O)C(=O)OCc2c1cc1n(c2=O)Cc2cc3ccccc3nc2-1 [Camptothecine] | 33.6 | 2.64
Cc1cccc(Cc2c[nH]cn2)c1C [detomidine-hcl] | 139 | -8.77
Cc1cccc(C(C)c2c[nH]cn2)c1C (stereo unspecified) [medetomidine-hcl] | 108 | -1.63
